# This is part of a sample that, as a whole, favours compounds with a hit. Of some 83,000 tested, about 20% had one in any assay.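 How to read the values: 0–100, growth inhibition (40 = 60% inhibited); 0, no net growth; -100 to 0, cell death (-40 = 40% of starting cells died; -100 = all dead).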 Unmarked numbers belong to inactive results. Rule for the calls: active = growth percent below 10; inactive = the rest.
# Test system: OVCAR-5 ovarian
# Assay: NCI-60 one-dose screen, 48 h (100 = growth as untreated, 0 = no growth, -100 = all killed)
# Conditions: 10 µM
row,Structure (SMILES),growth [%]
1,CC(=O)OC/C=C(/C)C[P+](c1ccccc1)(c1ccccc1)c1ccccc1,81.4
2,CCOC(=O)c1cc(C(=O)c2cc(OC)cc(OC)c2)n2ncc3ccccc3c12,55.2
3,C=CCN(CC=C)C(=O)[C@H](CC)[C@@H]1CC[C@@H](C)[C@@H]([C@H](C)[C@@H](O)[C@@H](C)C(=O)[C@H](CC)C2O[C@]3(C=CC(=O)[C@]4(CC[C@@](C)([C@H]5CC[C@](O)(CC)[C@H](C)O5)O4)O3)[C@H](C)C[C@@H]2C)O1 (stereo not given in full),32.8
4,Cc1c2c(nn1C(=O)c1nn(-c3ccc(Cl)cc3)cc1O)-c1ccccc1CC2,40.8
5,O=C(CCn1cnc2c(cc(-c3ccccc3)n2-c2ccccc2)c1=O)Nc1ccc(F)cc1,85.8
6,COc1ccc(-c2onc(N)c2-c2cc(OC)c3c(c2)OCO3)cc1,51.3
7,CCCN(CCC)C(=O)[C@H](CC)[C@@H]1CC[C@@H](C)[C@@H]([C@H](C)[C@@H](O)[C@@H](C)C(=O)[C@H](CC)C2O[C@]3(C=C[C@@H](O)[C@]4(CC[C@@](C)([C@H]5CC[C@](O)(CC)[C@H](C)O5)O4)O3)[C@H](C)C[C@@H]2C)O1 (stereo not given in full),11.4
8,CCOC(=O)c1cc(C(=O)c2cc(OC)c(OC)c(OC)c2)n2c1ccc1c3cccnc3ccc12,91.9
9,COc1cc(NC(=O)Nc2cnc(Nc3ccc(N4CCOCC4)cc3)nc2Oc2cccc(OC)c2)cc(OC)c1,96.5
10,Fc1ccc2[nH]cc(-c3nc(-c4ccsc4)cs3)c2c1,107

# From PubChem BioAssay (NCI)
